# Measurements: PubChem BioAssay (NCATS)
# Results filed as inconclusive are left out. A call without a number means that no potency is given here. A number with no mark means an inactive call. Activity calls are given as the source filed them. Calls follow the shape of the dose curve; as a rule, active = well fitted curve in the direction sought with a large enough effect; inconclusive = small, poorly fitted or top-dose-only effect, or another doubt; inactive = no such curve, though single readings can be large; an effect the other way counts as inactive or inconclusive. Where a SMILES comes first, the peptide text is derived from it. [ ]: non-standard residue; d: D form. ξ: configuration not given here. ξPhe(βξ-Me) = CC(c1ccccc1)C(N)C(=O)O; GABA = NCCCC(=O)O
# Assays:
# [1] = Primary qHTS for inhibitors of nuclear receptor binding SET domain protein 2 (NSD2) in an isogenic RCH-ACV NSD2 p.E1099K mutant (9B) (AID 1645876); conditions: RCH-ACV NSD2 E1099K (9B) viability, CellTiter-Glo, 72 h; series mostly up to 44.9 µM
# [2] = Primary qHTS for inhibitors of nuclear receptor binding SET domain protein 2 (NSD2) in an RCH-ACV wild type WT cells (2C) (AID 1645877); conditions: RCH-ACV (leukaemia line) NSD2 WT (2C) viability, CellTiter-Glo, 72 h; series mostly up to 44.9 µM
# Also: nearly all actives have a fitted effect of over 70% in size.
# Potency is read from the fitted curve at half-maximal effect.
compound,measurement,setting,value
COc1cc(CC(COC2OC(CO)C(O)C(O)C2O)c2cc(/C=C/CO)cc(OC)c2O)ccc1O (stereo unspecified),Potency,[1],inactive
same,Potency,[2],inactive
C=C[C@H]1[C@H](O[C@@H]2O[C@H](CO)[C@@H](O)[C@H](O)[C@H]2O)OC=C2C(=O)OCC[C@]21O,Potency,[1],inactive
same,Potency,[2],inactive
C[C@H]1[C@H](C)CC[C@]2(C(=O)O[C@@H]3O[C@H](CO)[C@@H](O)[C@H](O)[C@H]3O)CC[C@]3(C(=O)O)C(=CCC4[C@@]5(C)CC[C@H](O[C@@H]6O[C@H](CO)[C@@H](O)[C@H](O)[C@H]6O)C(C)(C)C5CC[C@]43C)[C@H]12 (stereo partly specified),"activity change, negative = viability loss",[1],-7.26% [at 9.23 µM]
same,"activity change, negative = cell killing",[2],-8.94% [at 9.23 µM]
C=C/C=C/[C@@H]1OC[C@H](/C=C/C=C/C)[C@H]1O,Potency,[1],inactive
same,Potency,[2],inactive
CC1=C(C)C(=O)OC(C(C)(O)C2CCC3C4CC=C5CC(OC6OC(COC7OC(CO)C(O)C(O)C7O)C(O)C(O)C6O)CC(O)C5(C)C4CCC32C)C1 (stereo unspecified),Potency,[1],inactive
same,Potency,[2],inactive
CC(C)C1=CCC(C)(O)C(OC2OC(CO)C(O)C(O)C2O)C1 (stereo unspecified),Potency,[1],inactive
same,Potency,[2],inactive
COc1cc(/C=C/CO)ccc1O[C@@H]1O[C@H](CO)[C@@H](O)[C@H](O)[C@H]1O,Potency,[1],inactive
same,Potency,[2],inactive
C=CCc1ccc(O[C@@H]2O[C@H](CO)[C@@H](O)[C@H](O)[C@H]2O)c(OC)c1,Potency,[1],inactive
same,Potency,[2],inactive
Cn1ccnc1CCOC(c1cc2nccc(C(=O)O)c2[nH]1)c1ccccc1Cl (stereo unspecified),Potency,[1],inactive
CCC(C)(O)C(O)C(=O)OCc1ccc(O[C@@H]2O[C@H](CO)[C@@H](O)[C@H](O)[C@H]2O)c(OC)c1 (stereo partly specified),Potency,[1],inactive
same,Potency,[2],inactive
C=C1CCC2C(C)(C)C(O)CCC2(C)C1CCC(C)CCOC(=O)CCC(=O)O (stereo unspecified),Potency,[1],inactive
same,Potency,[2],inactive
CO[C@@]12CC3[C@@H]([C@@H](O)[C@@H](OC(C)=O)C4[C@](C)(COC(C)=O)CCC[C@]34C)[C@@H](C)C1=CC(=O)O2 (stereo partly specified),Potency,[1],inactive
same,Potency,[2],inactive
COc1cc(C(O)C(CO)Oc2ccc(CCCO[C@@H]3O[C@@H](C)[C@H](O)[C@@H](O)[C@H]3O)cc2OC)ccc1O (stereo partly specified),Potency,[1],inactive
same,Potency,[2],inactive
C=C[C@@]1(C)CC(=O)C2[C@](C)(O1)[C@@H](OC(C)=O)[C@@H](O)[C@H]1C(C)(C)CCC[C@]21C (stereo partly specified),"activity change, negative = viability loss",[1],1.01% [at 9.23 µM]
C/C=C/C=C/C=C/C(=O)O[C@@H]1[C@@H](OC)C2=C(C(=O)N(C(C)C(=O)O)C2)[C@@]2(C)CCCC(C)(C)[C@H]12 (stereo partly specified),Potency,[1],inactive
CC1(C)O[C@]23C[C@H]1C[C@H](OC(=O)c1ccoc1)[C@]2(C)[C@@H](OC(=O)c1ccoc1)CCC3(C)O (stereo partly specified),Potency,[1],inactive
same,Potency,[2],inactive
O=C(O)c1cc(O)c2cccc(O)c2c1O[C@@H]1O[C@H](CO)[C@@H](O)[C@H](O)[C@H]1O,Potency,[1],inactive
CC(=O)[C@@H]1CC[C@]2(C(=O)O)CC[C@]3(C)C(CCC4[C@@]5(C)CC[C@H](O)C(C)(C)C5CC[C@]43C)C12 (stereo partly specified),Potency,[1],7.96 µM (active)
OCC1=CC[C@@H]2C=CO[C@@H](O[C@@H]3O[C@H](CO)[C@@H](O)[C@H](O)[C@H]3O)[C@H]12,Potency,[1],inactive
same,Potency,[2],inactive
CO[C@@H]1CC[C@H](OC[C@]2(COC(=O)c3ccc(C)[nH]3)[C@H](OC(C)=O)CC[C@@]3(C)[C@@H]4CC=C(C)[C@@H](C5=C(O)C(=O)OC5O)[C@]4(C)CC[C@@H]32)O[C@H]1C (stereo partly specified),Potency,[1],inactive
same,Potency,[2],inactive
Cc1ccc(Sc2cncc3sc(C(N)=O)cc23)cc1,Potency,[1],inactive
N#CCc1ccc(O)cc1O[C@@H]1O[C@H](CO)[C@@H](O)[C@H](O)[C@H]1O,Potency,[1],inactive
same,Potency,[2],inactive
C=CCc1ccc(O[C@@H]2O[C@H](CO[C@@H]3O[C@H](CO)[C@@H](O)[C@H](O)[C@H]3O)[C@@H](O)[C@H](O)[C@H]2O)c(O)c1,Potency,[1],inactive
same,Potency,[2],inactive
C[C@@H]1C[C@H](O[C@@H]2O[C@H](CO[C@@H]3OC[C@](O)(CO)[C@H]3O)[C@@H](O)[C@H](O)[C@H]2O)CC(C)(C)[C@H]1/C=C/[C@@H](C)O,Potency,[1],inactive
same,Potency,[2],inactive
COc1ccc(/C=C/C(=O)O[C@H]2[C@@H]3C=CO[C@@H](O[C@@H]4O[C@H](CO)[C@@H](O)[C@H](O)[C@H]4O)[C@@H]3[C@@]3(CO)O[C@@H]23)cc1O,Potency,[1],inactive
same,Potency,[2],inactive
C=C1CCC2C(OC(=O)C2(O)COC(C)=O)C2C(=C)C(O)CC12 (stereo unspecified),Potency,[1],inactive
same,Potency,[2],inactive
COc1c2c(c(C)c3c1C(=O)OC3)OC1(C)CC(O)C3(O)C(C)(C)OC(=O)CCC3(C)C1C2 (stereo unspecified),Potency,[1],inactive
same,Potency,[2],inactive
O=C(O)c1cc(O[C@@H]2O[C@H](CO[C@@H]3OC[C@@H](O)[C@H](O)[C@H]3O)[C@@H](O)[C@H](O)[C@H]2O)c2ccccc2c1O,Potency,[1],inactive
same,Potency,[2],inactive
CC(C)CC1NC(=O)C(C(C)c2ccccc2)NC(=O)C(C(C)C)NC(=O)C(C)NC(=O)CCCNC(=O)C(Cc2c[nH]c3ccccc23)NC(=O)C(C)NC1=O (stereo not drawn) (cyclo([GABA]AV[ξPhe(βξ-Me)]LAW); configuration not given here),Potency,[1],inactive
same,Potency,[2],inactive
Cc1cc(O)c(C(C)C)cc1O[C@@H]1O[C@H](CO)[C@@H](O)[C@H](O)[C@H]1O,Potency,[1],inactive
same,Potency,[2],inactive
COc1cc(C2Oc3c(OC)cc(/C=C/C(=O)OC[C@H]4O[C@@H](OC(C)(C)C(=O)O)[C@H](O)[C@@H](O)[C@@H]4O)cc3C2CO)ccc1O (stereo partly specified),Potency,[1],inactive
same,Potency,[2],inactive
CC1(C)C(=O)N2c3ccccc3[C@]3(CC(n4cnc5ccccc5c4=O)C(=O)O3)[C@H]2N1O (stereo partly specified),Potency,[1],inactive
same,Potency,[2],inactive
CO[C@H]1C=C2C(CC[C@H](O[C@@H]3O[C@H](CO)[C@@H](O)[C@@H](O)[C@H]3O)C2(C)C)[C@]2(C)CC[C@]3(C)C([C@H](C)C(O)C(C=C(C)C)O[C@@H]4O[C@H](CO)[C@@H](O)[C@@H](O)[C@H]4O)CC[C@@]3(C)C12 (stereo partly specified),outcome,[1],inactive [at 9.23 µM]
same,outcome,[2],inactive [at 9.23 µM]
C=C1CC[C@H]2[C@@](C)(CCC[C@@]2(C)C(=O)O)[C@@H]1CCC(C)CCO (stereo partly specified),Potency,[1],inactive
same,Potency,[2],inactive
COc1ccc([C@H]2Cc3cccc(O)c3C(=O)O2)cc1,Potency,[1],inactive
same,Potency,[2],inactive
C[C@]12CC[C@@H]3c4ccc(O[C@@H]5O[C@H](C(=O)O)[C@@H](O)[C@H](O)[C@H]5O)cc4CC[C@H]3[C@@H]1CCC2=O,Potency,[1],inactive
same,Potency,[2],inactive
CCCCS(=O)(=O)Nc1ncnc(OCCOc2ncc(Br)cn2)c1-c1ccc(Br)cc1,Potency,[1],inactive
same,Potency,[2],inactive
C[C@H]1C[C@H]2[C@@H]3CCC4=CC(=O)C=C[C@]4(C)[C@@]3(F)[C@@H](O)C[C@]2(C)[C@@]1(O)C(=O)COP(=O)(O)O,Potency,[1],inactive
same,Potency,[2],0.0578 µM (active)
COc1cc(C)c(C(=O)O[C@H]2[C@@H](O)[C@H](n3ccc(=O)[nH]c3=O)O[C@@H]2CO)c(OC)c1,Potency,[1],inactive
same,Potency,[2],inactive
O=C(CCO[C@@H]1O[C@H](CO)[C@@H](O)[C@H](O)[C@H]1O)c1ccc(O)cc1,Potency,[1],inactive
same,Potency,[2],inactive
CCOc1ccc(-c2ccc(Cn3c(CC(C)(C)C(=O)O)c(SC(C)(C)C)c4cc(OCc5ccc(C)cn5)ccc43)cc2)cn1,Potency,[1],inactive
same,Potency,[2],inactive
CC(=C/C(=O)O)/C=C/[C@]1(O)[C@@]2(C)CO[C@]1(C)C[C@H](O[C@@H]1O[C@H](CO)[C@@H](O)[C@H](O)[C@H]1O)C2,Potency,[1],inactive
same,Potency,[2],inactive
CC1OC(OC2C(CO)OC(OCC3OC(OC(=O)C45CCC(C)(C)CC4C4=CCC6C7(C)CCC(OC8OC(C(=O)O)C(O)C(OC9OC(CO)C(O)C(O)C9O)C8O)C(C)(C)C7CCC6(C)C4(C)CC5)C(O)C(O)C3O)C(O)C2O)C(O)C(O)C1O (stereo unspecified),"activity change, negative = viability loss",[1],0.172% [at 9.23 µM]
same,"activity change, negative = cell killing",[2],-4.23% [at 9.23 µM]
CC1CCC2C(C(=O)O)=CC3CC(C)(C)CC132 (stereo unspecified),Potency,[1],inactive
same,Potency,[2],inactive
C/C=C1/[C@H](O[C@@H]2O[C@H](CO)[C@@H](O)[C@H](O)[C@H]2O)OC=C(C(=O)OC)[C@H]1CC(=O)O[C@@H]1O[C@H](CO)[C@@H](O)[C@H](O)[C@H]1O,Potency,[1],inactive
same,Potency,[2],inactive
O=C(/C=C/c1ccc(O)c(O)c1)OCc1ccccc1O[C@@H]1O[C@H](CO)[C@@H](O)[C@H](O)[C@H]1O,Potency,[1],inactive
same,Potency,[2],inactive
CC(=O)OCC(=O)O[C@@H]1[C@H]2[C@@H](OC(=O)c3ccccc3)[C@@H](C)C[C@]2(O)[C@H](OC(C)=O)C2(C)[C@H]3CC(C)(C)C(=O)[C@@H]3CC1(OC(C)=O)[C@@H]2OC(C)=O (stereo partly specified),Potency,[1],inactive
same,Potency,[2],inactive
CCC/C=C/C(=O)O[C@H]1CC(C)(C)CC2[C@]13[C@H](O)O[C@@]21CCC2[C@@]4(C)CC[C@H](O[C@@H]5O[C@H](C(=O)O)[C@@H](O)[C@H](O[C@@H]6O[C@H](CO)[C@H](O)[C@H](O)[C@H]6O[C@@H]6O[C@@H](C)[C@H](O)[C@@H](O)[C@H]6O[C@@H]6OC[C@](O)(CO)[C@H]6O)[C@H]5O[C@@H]5O[C@H](CO)[C@H](O)[C@H](O)[C@H]5O)C(C)(C)C4CC[C@@]2(C)[C@]1(C)C[C@H]3OC(C)=O (stereo partly specified),"activity change, negative = viability loss",[1],-22.9% [at 9.23 µM]
same,"activity change, negative = cell killing",[2],-16.1% [at 9.23 µM]
COc1ncc(-c2ccc3c(Nc4cc(Oc5cc(F)cc(F)c5)cc(C(=O)O)c4)c(S(=O)(=O)NC4CC4)cnc3c2)c(OC)n1,Potency,[1],inactive
same,Potency,[2],inactive
C[C@@H]1C(=O)O[C@H]2CC34[C@H]5C[C@@H](C(C)(C)C)C36[C@@H](OC(=O)[C@@H]6O)OC4(C(=O)O5)[C@]21O (stereo partly specified),Potency,[1],inactive
same,Potency,[2],inactive
C/C=C(\C)C(=O)O[C@H]1[C@H](O)[C@]2(COC(C)=O)[C@H](O)C[C@]3(C)C(=CCC4[C@@]5(C)CC[C@H](O[C@@H]6O[C@H](C(=O)O)[C@@H](O[C@@H]7O[C@H](CO)[C@@H](O)[C@H](O)[C@H]7O)[C@H](O)[C@H]6O[C@@H]6O[C@H](CO)[C@@H](O)[C@H](O)[C@H]6O)[C@](C)(CO)C5CC[C@]43C)[C@@H]2CC1(C)C (stereo partly specified),"activity change, negative = viability loss",[1],0.0444% [at 9.23 µM]
same,"activity change, negative = cell killing",[2],-12.8% [at 9.23 µM]
